Compound activity: PubChem, National Center for Advancing Translational Sciences (NCATS)
This is a sample that favours compounds with a hit; in the whole collection about 2.9% have one here.
Nrf2 ARE act – activators of Nrf2 (ARE) signaling; AREc32 ARE-luciferase reporter (MCF7-derived line), luminescence, 24 h; Potency, µM (series often up to 46.1 µM), without a hit: top-dose activation, usual class: activators; 410,000 compounds, 0.31% hits; also: % of control where 0% means no effect; nearly all actives have a fitted effect of over 65% in size
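Cells of the AREc32 ARE-luciferase line are plated in OPTI-MEM containing 5% FBS and left overnight at 37 deg C. Compounds are pinned in, incubation continues 24 hr, and firefly luciferase signal is then measured.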
ATXN viability – cell viability loss in ATXN counter-screen | S2 cells (HEK-293 line with an ATXN2-luciferase reporter) viability, CellTiter-Fluor protease fluorescence, 24 h | 400,000 compounds, 0.49% hits | AID 651635 | Potency, µM (doses to about 56.7 µM), usual class: cytotoxic; also: nearly all actives have a fitted effect of over 40% in size
A549 tox-1 – A549 cytotoxicity, counter-screen for Nrf2 inhibitors; A549 ARE-Fluc cells, CellTiter-Fluor viability, 18-24 h; Potency, µM (titrated, usually from 46 µM), for inactives: at the highest dose activity change, negative = cytotoxicity, usual class: inhibitors; 390,000 compounds, 0.16% hits; AID 504648; also: % is scaled to controls: 0 for no effect and ±100 for the full control effect
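A549 ARE-Fluc cells in 5% FBS OPTI-MEM, 5000 cells/well, rested 2 h then exposed to compounds in concentration-response for 18-24 h at 37 °C. Viability by CellTiter-Fluor fluorescence (Ex 405/Em 525) after 30 min; luciferase luminescence (BugLite, 15 min, RT) read afterwards.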
Nrf2 block – Nrf2 pathway inhibition; A549 ARE-Fluc reporter, luciferase luminescence, 18-24 h; Potency, µM (doses to about 46 µM), without a hit: at the top dose activity change, negative = inhibition, actives largely listed as inhibitors; 360,000 compounds, 2.1% hits; also: % is scaled to controls: 0 for no effect and ±100 for the full control effect; nearly all actives have a fitted effect of over 60% in size
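A549 ARE_Fluc cells (5000/well, 5% FBS OPTI-MEM) pre-incubated 2 h, then treated with compounds 18-24 h at 37C/5% CO2 in concentration-response. CellTiter-Fluor viability read first; BugLite luciferase luminescence after 15 min at room temperature gives Nrf2 activity.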
ATXN2 expr inh – reduces ATXN2 reporter expression in HEK-293 cells; HEK-293 ATXN2-luciferase reporter, luminescence, 24 h; 360,000 compounds, 0.72% hits; Potency, µM (highest dose often 57 µM), for the others: at the highest dose activity change, negative = inhibition, most hits filed as inhibitors; AID 1745845; also: % is scaled to controls: 0 for no effect and ±100 for the full control effect; nearly all actives have a fitted effect of over 55% in size
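ATXN2-luciferase reporter cells (luciferase flanked by upstream and downstream ATXN2 gene portions) were treated 24 h at 37 °C with compounds at up to 57 uM. SteadyGlo luminescence gave expression; GF-AFC fluorescence gave viability.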
FLuc enzyme inh – firefly luciferase inhibition, Nrf2 hit validation. shares compounds with Nrf2 block. purified firefly luciferase, luminescence inhibition. Potency, µM (top dose mostly 57.5 µM), inactives show top-dose activity change, negative = inhibition, most hits filed as inhibitors. 1,400 compounds, 4% hits; also: % is scaled to controls: 0 for no effect and ±100 for the full control effect; nearly all actives have a fitted effect of over 65% in size
Target sequence (P08659 whole entry, looked up): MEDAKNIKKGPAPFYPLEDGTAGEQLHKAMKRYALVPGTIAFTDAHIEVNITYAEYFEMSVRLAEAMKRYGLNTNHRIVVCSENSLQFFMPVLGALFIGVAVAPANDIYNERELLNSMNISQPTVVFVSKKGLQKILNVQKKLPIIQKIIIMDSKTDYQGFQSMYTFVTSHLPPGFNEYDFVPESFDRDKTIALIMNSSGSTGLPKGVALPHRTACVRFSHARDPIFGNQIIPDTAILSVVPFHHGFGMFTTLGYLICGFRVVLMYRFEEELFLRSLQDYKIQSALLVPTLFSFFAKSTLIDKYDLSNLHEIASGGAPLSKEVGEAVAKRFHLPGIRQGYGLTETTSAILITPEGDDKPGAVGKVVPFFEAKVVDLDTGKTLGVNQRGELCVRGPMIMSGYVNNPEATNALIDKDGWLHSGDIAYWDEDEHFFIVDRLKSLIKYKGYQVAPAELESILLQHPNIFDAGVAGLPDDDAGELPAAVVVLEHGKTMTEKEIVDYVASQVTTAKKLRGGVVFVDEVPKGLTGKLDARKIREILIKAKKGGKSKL
A549 tox-2 – counter-screen for Nrf2 inhibitors: cytotoxicity in A549 ARE cells | shares compounds with Nrf2 block | A549 ARE-Fluc cells, cytotoxicity counterscreen | Potency, µM (top dose mostly 46.1 µM), without a hit: at the top dose activity change, negative = cytotoxicity, most hits filed as inhibitors | 1,400 compounds, 2% hits;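 also: cells exposed to compounds for 18 to 24 hours; % is scaled to controls: 0 for no effect and ±100 for the full control effect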
Nrf2 ARE inh – Nrf2 inhibition confirmed, A549 ARE-luciferase | shares compounds with Nrf2 block | A549 ARE-firefly luciferase reporter, luminescence | Potency, µM (highest dose often 46.1 µM), for the others: at the top dose activity change, negative = inhibition, usual class: inhibitors | 1,400 compounds, 74% hits; also: % is scaled to controls: 0 for no effect and ±100 for the full control effect; nearly all actives have a fitted effect of over 65% in size
Active calls of the source: *; i = inactive; ? = inconclusive; / = no result shown; [ ] = another dose, or the depositor's remark. Calls follow the shape of the dose curve; as a rule, active = well fitted curve in the direction sought with a large enough effect; inconclusive = small, poorly fitted or top-dose-only effect, or another doubt; inactive = no such curve, though single readings can be large; an effect the other way counts as inactive or inconclusive. Potency is read from the fitted curve at half-maximal effect.

SMILES	Nrf2 ARE act	ATXN viability	A549 tox-1	Nrf2 block	ATXN2 expr inh	FLuc enzyme inh	A549 tox-2	Nrf2 ARE inh
COc1ccc(CC(=O)Nc2nnc(C(C)(C)C)s2)cc1OC	6%	i	-24%	9.2µM*	/	-1%	-3%	3%
O=C(c1ccccc1F)N1c2nc(-c3ccco3)nn2C2(CCCCC2)[C@@H]2CCCC[C@@H]21	9%	/	-19%	6%	/	/	/	/
C[n+]1c(/C=C/c2ccc(F)cc2)ccc2ccccc21	/	/	/	/	/	?	-21%	8.2µM*
Cc1ccnc(SCC(=O)Nc2sc3c(c2C#N)CCCC3)n1	4%	i	-21%	9.2µM*	9%	-4%	-20%	/
COc1ccc2c(C(=O)NCc3ccc4c(c3)OCO4)c(-c3ccc(S(C)(=O)=O)cc3)sc2c1	0%	35µM*	?	7.3µM*	?	-2%	?	16µM*
Cc1cccc(N2CCN(S(=O)(=O)c3ccc(-c4cnc(C5CC5)o4)cc3)CC2)c1C	5%	?	-8%	/	-28%	/	/	/
COc1ccc(C(=O)NCCN2Cc3cc(C)ccc3OC(C)C2)c(OC)n1 (stereo unspecified)	/	i	/	/	/	/	/	/
COc1cc2ccnc(Cc3cccc(OC)c3OC)c2cc1OC	3%	i	-1%	3.7µM*	?	3%	-3%	16µM*
Cn1c(N)c(C(=O)COC(=O)c2ccc3c(c2)OCCO3)c(=O)n(C)c1=O	-1%	i	-1%	0%	-3%	/	/	/
CCN(Cc1ccccc1)S(=O)(=O)c1ccc(C(=O)N2CCN(c3nc4ccccc4s3)CC2)cc1	0%	?	-13%	1.8µM*	?	-11%	0%	7.3µM*
CC(C)(C)c1ccc(S(=O)(=O)Nc2ccc(Cc3ccncc3)cc2)cc1	5%	?	?	9.2µM*	-15%	-3%	?	0.021µM*
Clc1cccc(Cl)c1C[n+]1cccc2ccccc21	-1%	i	-13%	4.1µM*	-20%	1%	4%	?
C[C@H]1C[C@H]2[C@@H]3CCC4=CC(=O)C=C[C@]4(C)[C@@]3(F)[C@@H](O)C[C@]2(C)[C@@]1(O)C(=O)CO	-1%	i	-12%	0.016µM*	4%	-1%	-8%	0.0052µM*
CC1=C(C(=O)NC2CCCc3c2cnn3-c2cccc(C)c2C)OCCO1 (stereo unspecified)	0%	i	-7%	7.3µM*	-18%	2%	-3%	12µM*
O=C(Cc1cscn1)N1CCOc2ccc(CN3CCN(c4ccccn4)CC3)cc2C1	/	i	/	/	/	/	/	/
CCCCn1cc(S(=O)(=O)c2ccc(Cl)cc2)c(=O)c2cc(F)c(N3CCCCC3)cc21	0%	/	7%	?	/	/	/	/
COc1cc(C(=O)Nc2sc3c(c2C(=O)O)CCC(C)C3)cc(OC)c1OC (stereo unspecified)	0%	i	-11%	5.2µM*	-27%	-18%	-20%	7.3µM*
COCc1nn2c(=O)cc(N3CCNCC3)nc2s1	/	/	7%	5%	/	/	/	/
C/C(=N\Nc1ccc(Cl)c(C(=O)O)c1)c1cccc2ccccc12	1%	i	2%	29%	4%	/	/	/
CSC(=S)NN=C(C)c1cccc(C)n1	26%	?	?	4.1µM*	?	?	-26%	/
CCCCn1c(CN2CCN(c3ccccc3)CC2)nc2c1c(=O)n(C)c(=O)n2C	0%	?	?	4.1µM*	?	2%	-12%	15µM*
